19 molecules from PubChem BioAssay (NCATS) can be followed below.

Structures are written as SMILES. Inconclusive results are not listed. A number with no mark means an inactive call. Active and inactive are the calls of the source. Calls come from the whole dose curve; as a rule, active = well fitted cell-killing curve with a large enough effect; inconclusive = small, poorly fitted or top-dose-only effect, or effect the other way; inactive = no such curve, though single readings can be large or run the other way.

Assay [1] in a line: Quantitative High-Throughput drug screen in 47 multiple myeloma cell lines against the NCATS MIPE library collection: MM1S_ATCC cell viability assay (AID 1918980). Note: nearly all actives have a fitted effect of over 45% in size. The essentials:
(§1)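 Cells were exposed to library compounds for 48 hours, after which ATP was measured by CellTiter-Glo. Signal was taken as median relative luminescence units.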

A short description of assay [2]: Quantitative High-Throughput drug screen in 47 multiple myeloma cell lines against the NCATS MIPE library collection: LP1_DSMZ cell viability assay (AID 1918982). Note: nearly all actives have a fitted effect of over 35% in size. The method, boiled down: as §1
Assay [3] can be described thus: Quantitative High-Throughput drug screen in 47 multiple myeloma cell lines against the NCATS MIPE library collection: KMS28PE_JCRB cell viability assay (AID 1918983). Note: nearly all actives have a fitted effect of over 35% in size. The essentials: as §1
A short description of assay [4]: Quantitative High-Throughput drug screen in 47 multiple myeloma cell lines against the NCATS MIPE library collection: L363_DSMZ cell viability assay (AID 1918984). Note: nearly all actives have a fitted effect of over 40% in size. The method, boiled down:
as §1

The nature of assay [5]: Quantitative High-Throughput drug screen in 47 multiple myeloma cell lines against the NCATS MIPE library collection: KMS34_JCRB cell viability assay (AID 1918985). Note: nearly all actives have a fitted effect of over 40% in size. The method, boiled down: as §1
The nature of assay [6]: Quantitative High-Throughput drug screen in 47 multiple myeloma cell lines against the NCATS MIPE library collection: OCIMY7_PLB cell viability assay (AID 1918987). Note: nearly all actives have a fitted effect of over 65% in size. Conditions: OCI-MY7 myeloma viability, CellTiter-Glo ATP, 48 h; viability (% of DMSO): at 45.8 µM (top of the series). The essentials: as §1
In general terms: In ATP-based viability assays light output follows the ATP content of the culture.

The nature of assay [7]: Quantitative High-Throughput drug screen in 47 multiple myeloma cell lines against the NCATS MIPE library collection: OCIMY5_PLB cell viability assay (AID 1918988). Note: nearly all actives have a fitted effect of over 65% in size. The method, boiled down:
as §1

The nature of assay [8]: Quantitative High-Throughput drug screen in 47 multiple myeloma cell lines against the NCATS MIPE library collection: OPM1_PLB cell viability assay (AID 1918989). Note: nearly all actives have a fitted effect of over 40% in size. The essentials:
as §1

Assay [9] can be described thus: Quantitative High-Throughput drug screen in 47 multiple myeloma cell lines against the NCATS MIPE library collection: SKMM1_PLB cell viability assay (AID 1919863). Note: nearly all actives have a fitted effect of over 35% in size. The conditions noted are these: SKMM1 myeloma viability, CellTiter-Glo ATP, 48 h; viability: hits give low values. The method, boiled down: as §1
A short description of assay [10]: Quantitative High-Throughput drug screen in 47 multiple myeloma cell lines against the NCATS MIPE library collection: MM1R_ATCC cell viability assay (AID 1918981). Note: nearly all actives have a fitted effect of over 35% in size. The essentials: as §1
Potency is the fitted concentration of half-maximal effect.

As for `C=CCNC1=C2C[C@@H](C)C[C@H](OC)[C@@H](O)[C@@H](C)C=C(C)[C@H](OC(N)=O)[C@@H](OC)C=CC=C(C)C(=O)NC(=CC1=O)C2=O`, the Potency is 2.35 µM (active) in assay [1]; 5.9 µM (active) in assay [2]; 0.418 µM (active) in assay [3]; 0.0264 µM (active) in [4]; 0.235 µM (active) in [5]; 0.833 µM (active) in [6]. The Potency was 0.526 µM (active) in [7], 1.32 µM (active) in [8] and 0.833 µM (active) in assay [9].
With `O=C(Nc1cccc(Nc2ncc(Br)c(NCCc3cnc[nH]3)n2)c1)N1CCCC1`, the Potency in [1] was 18.7 µM (active); in assay [2], 20.9 µM (active); in assay [3], 14.8 µM (active); in assay [5], 2.96 µM (active); in [7], 14.8 µM (active); in [8], 1.87 µM (active). In assay [9], the Potency was 23.5 µM (active). Besides, in assay [4], the Potency entry was “inactive”.
As for `Nc1ccc(C(=O)Nc2cccc(-c3nc(N4CCOCC4)c4oc5ncccc5c4n3)c2)cn1`, the Potency in [1] was 23.5 µM (active); in [10], 13.2 µM (active); in [3], 26.4 µM (active); in assay [4], 1.18 µM (active); in assay [5], 7.43 µM (active); in assay [7], 5.9 µM (active). Moreover, the Potency in [8] is 1.48 µM (active); in [9], 23.5 µM (active).
Take `C#Cc1cccc(Nc2ncnc3cc(OCCOC)c(OCCO)cc23)c1`: the Potency in assay [1] is 3.72 µM (active); in assay [3], 18.7 µM (active); in [4], 0.372 µM (active).
One may read the viability as a read-out of living cells in per cent, often relative to untreated cells. Regarding `COc1ccnc2[nH]cc(C(=O)C(=O)N3CCN(C(=O)c4ccccc4)C[C@@H]3C)c12`, the Potency entry in [1], in assay [2], in assay [3] and in [8] was “inactive” throughout. Besides, in assay [9], the viability is 120%.
With `NC(=O)c1ncn([C@@H]2O[C@H](CO)[C@@H](O)[C@@H]2O)c1O`, the Potency result in assay [1], in assay [4], in assay [5] and in assay [8] was “inactive” each time. In assay [9], the viability is 102%.
`Cc1nc(NC(=O)N2CCC[C@@H]2C(N)=O)sc1-c1ccnc(C(C)(C)C(F)(F)F)c1`: the Potency in assay [1] is 3.32 µM (active); in assay [2] it was 1.48 µM (active); in [3], 0.296 µM (active); in [5], 1.87 µM (active); in [7] it was 0.935 µM (active); in [8] it was 2.96 µM (active). Moreover, the Potency in [9] was 6.62 µM (active).
With `N#Cc1c(NC(=O)c2cccc3ccccc23)sc2c1CCCC2`, the Potency in assay [1] is 1.05 µM (active); in [3], 0.469 µM (active); in assay [4], 0.296 µM (active); in assay [5], 0.296 µM (active); in [6], 0.187 µM (active); in assay [7], 0.187 µM (active). The Potency in assay [8] was 0.469 µM (active); in assay [9], 0.526 µM (active).
Regarding `O=S(=O)(O)CCSSCCS(=O)(=O)O`, the Potency in assay [1] is 18.7 µM (active). For the same molecule, the Potency entry in assay [2], in assay [7] and in assay [8] was “inactive” each time.
As to `O=[N+]([O-])c1cn2c(n1)OC[C@@H](OCc1ccc(OC(F)(F)F)cc1)C2`, in assay [1], the Potency is 2.64 µM (active). Moreover, the Potency result in assay [2], in assay [5], in assay [7] and in assay [8] was “inactive” in each case.
Consider `CCc1nc(-c2cccc(C)c2)c(-c2ccnc(NC(=O)c3ccccc3)c2)s1`, for which the Potency was 20.9 µM (active) in assay [1]; 20.9 µM (active) in [3]; 16.6 µM (active) in [7]; 13.2 µM (active) in assay [8]; 7.43 µM (active) in [9]. The Potency entry in [4] was “inactive”.
`COc1cc([C@@H]2c3cc4c(cc3[C@H](O)[C@H]3COC(=O)[C@@H]23)OCO4)cc(OC)c1OC`: the Potency in assay [1] is 0.833 µM (active); in assay [3] it was 0.148 µM (active); in [4], 0.0662 µM (active); in [5], 0.0833 µM (active); in [6], 0.0469 µM (active); in assay [7], 0.0296 µM (active). Further, the Potency in assay [8] is 0.187 µM (active); in assay [9] it was 0.059 µM (active).
On to `COc1cc(N2CCC(C(N)=O)CC2)ccc1Nc1nc(N)c(Cl)c(Nc2ccccc2S(=O)(=O)C(C)C)n1`, for which the Potency in assay [1] was 0.743 µM (active); in assay [3], 0.743 µM (active); in assay [4] it was 0.0148 µM (active); in assay [6] it was 0.209 µM (active); in [7], 0.935 µM (active); in [8], 5.9 µM (active).
Consider `C=C1CCC2[C@](C)(CO)C(O)CC[C@]2(C)C1CC=C1C(=O)OCC1O` (some centres undefined), for which the Potency result in [1], in assay [2] and in assay [8] was “inactive” throughout. Also, in assay [7], the Potency is 42.9 µM (active).
With `N=c1ccn2c(n1)O[C@H]1[C@@H](O)[C@@H](CO)O[C@H]12`, the Potency is 2.64 µM (active) in assay [1], 0.332 µM (active) in assay [6] and 0.148 µM (active) in assay [9]. The Potency result in [2] and in assay [3] was “inactive” throughout.
Turning to `Cn1c(Nc2ccc(C(F)(F)F)cc2)nc2cc(Oc3ccnc(-c4ncc(C(F)(F)F)[nH]4)c3)ccc21`, the Potency in assay [1] was 9.35 µM (active); in [3], 23.5 µM (active); in assay [4], 16.6 µM (active); in assay [6], 3.72 µM (active); in assay [7], 9.35 µM (active); in assay [8], 16.6 µM (active). For the same molecule, the Potency in [9] was 20.9 µM (active).
Take `Cc1cc(C(=O)NOCCO)c(Nc2ccc(I)cc2F)n(C)c1=O`: the Potency in assay [1] was 2.96 µM (active). Also, the Potency result in assay [2], in assay [3] and in [4] was “inactive” in each case. In addition, the viability in assay [9] was 90.9%.
On to `CC(C)OC(=O)[C@H](C)N[P@](=O)(OC[C@H]1O[C@@H](n2ccc(=O)[nH]c2=O)[C@](C)(F)[C@H]1O)Oc1ccccc1`, for which the Potency entry in [1], in assay [2], in assay [5] and in [8] was “inactive” each time. The viability in assay [9] was 127%.
Take `COc1ccc(Nc2cc(-c3cnc(N)nc3)nc(N3CCOCC3)n2)cn1`: the Potency in [1] was 4.69 µM (active); in [3] it was 0.833 µM (active); in assay [4], 0.526 µM (active); in assay [6] it was 1.05 µM (active); in [8], 3.72 µM (active); in [9], 0.235 µM (active).
